Columns and labels:
Experiment in all cases: DAPPL (digital affinity profiling via proximity ligation, sequencing); 10 mM Tris-HCl pH 7.5, 50 mM NaCl, 1 mM DTT, 4% glycerol, room temperature, 30 min; GST-TFs on glutathione beads, 16-mer random dsDNA library, 0.1% formaldehyde crosslink after washing; high values mean tight binding
FEV = molecular target: T1, FEV (Homo sapiens, UniProt Q99581 1-238); conditions: protein: recombinant; tags: N-terminal GST; dsDNA, one strand shown
T1 sequence: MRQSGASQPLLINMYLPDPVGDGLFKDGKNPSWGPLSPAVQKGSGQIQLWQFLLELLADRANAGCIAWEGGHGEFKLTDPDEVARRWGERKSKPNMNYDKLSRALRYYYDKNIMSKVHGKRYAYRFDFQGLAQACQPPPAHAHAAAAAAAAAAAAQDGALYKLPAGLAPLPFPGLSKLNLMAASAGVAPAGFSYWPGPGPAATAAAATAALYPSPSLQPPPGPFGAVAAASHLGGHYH
Method in brief: (§1)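 Human transcription factors were made in yeast as GST fusions, captured on glutathione beads and barcoded with DNA. With a tag-only sample included, the pool was incubated with 200 nmole of a random double-stranded 16-mer DNA library in Tris/NaCl/DTT/glycerol buffer at room temperature for 30 min, then crosslinked with 0.1% formaldehyde after washing, ligated by proximity, amplified and sequenced. For binding signal, each hexamer's read frequency for a factor is divided by its frequency for the tag-only sample.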

ETV5 = ETV5 (Homo sapiens, UniProt P41161 1-510); conditions: protein: recombinant; tags: N-terminal GST; dsDNA, one strand shown
Method in brief: as §1

HSF1 = HSF1 (Homo sapiens, UniProt Q00613 1-529); conditions: protein: recombinant; tags: N-terminal GST; chain copies: 3; dsDNA, one strand shown
Method in brief: as §1

SPIC = molecular target: T2, SPIC (Homo sapiens, UniProt Q8N5J4 1-248); conditions: protein: recombinant; tags: N-terminal GST; dsDNA, one strand shown
T2 sequence: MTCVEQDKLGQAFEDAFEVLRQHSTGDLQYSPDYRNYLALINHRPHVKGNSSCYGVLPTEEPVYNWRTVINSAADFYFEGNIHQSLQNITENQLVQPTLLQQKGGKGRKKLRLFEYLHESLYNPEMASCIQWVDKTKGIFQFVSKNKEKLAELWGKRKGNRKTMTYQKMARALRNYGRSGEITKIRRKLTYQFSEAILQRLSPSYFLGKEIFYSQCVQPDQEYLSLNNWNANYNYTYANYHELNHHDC
Method in brief: as §1

ELF4 = ELF4 (Homo sapiens, UniProt Q99607 1-663); conditions: protein: recombinant; tags: N-terminal GST; dsDNA, one strand shown
Method in brief: as §1

ELK4 = molecular target: T3, ELK4 (Homo sapiens, UniProt P28324-2 1-405); conditions: protein: recombinant; tags: N-terminal GST; dsDNA, one strand shown
T3 sequence: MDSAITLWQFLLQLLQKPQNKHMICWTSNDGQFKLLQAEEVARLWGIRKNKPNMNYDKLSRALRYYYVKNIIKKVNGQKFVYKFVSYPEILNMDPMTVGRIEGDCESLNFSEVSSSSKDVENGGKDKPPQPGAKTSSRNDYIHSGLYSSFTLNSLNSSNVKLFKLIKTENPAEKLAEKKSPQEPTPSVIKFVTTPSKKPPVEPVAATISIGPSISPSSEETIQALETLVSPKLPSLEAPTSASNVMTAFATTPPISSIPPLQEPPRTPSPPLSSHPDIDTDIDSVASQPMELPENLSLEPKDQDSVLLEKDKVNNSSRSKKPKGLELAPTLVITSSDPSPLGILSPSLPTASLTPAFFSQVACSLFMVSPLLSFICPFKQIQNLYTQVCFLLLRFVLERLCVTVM
Method in brief: as §1

ETV2 = molecular target: T4, ETV2 (Homo sapiens, UniProt O00321 1-342); conditions: protein: recombinant; tags: N-terminal GST; dsDNA, one strand shown
T4 sequence: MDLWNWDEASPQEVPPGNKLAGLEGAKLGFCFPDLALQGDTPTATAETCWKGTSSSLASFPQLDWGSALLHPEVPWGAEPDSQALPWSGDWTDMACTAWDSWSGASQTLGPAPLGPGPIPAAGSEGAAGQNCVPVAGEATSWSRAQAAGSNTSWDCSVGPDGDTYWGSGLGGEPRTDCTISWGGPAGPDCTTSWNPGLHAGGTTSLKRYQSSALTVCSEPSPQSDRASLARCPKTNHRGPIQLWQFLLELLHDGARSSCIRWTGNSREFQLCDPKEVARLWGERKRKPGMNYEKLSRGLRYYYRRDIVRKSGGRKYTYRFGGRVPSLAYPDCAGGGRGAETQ
Method in brief: as §1

ELF3 = molecular target: T5, ELF3 (Homo sapiens, UniProt P78545 1-371); conditions: protein: recombinant; tags: N-terminal GST; dsDNA, one strand shown
T5 sequence: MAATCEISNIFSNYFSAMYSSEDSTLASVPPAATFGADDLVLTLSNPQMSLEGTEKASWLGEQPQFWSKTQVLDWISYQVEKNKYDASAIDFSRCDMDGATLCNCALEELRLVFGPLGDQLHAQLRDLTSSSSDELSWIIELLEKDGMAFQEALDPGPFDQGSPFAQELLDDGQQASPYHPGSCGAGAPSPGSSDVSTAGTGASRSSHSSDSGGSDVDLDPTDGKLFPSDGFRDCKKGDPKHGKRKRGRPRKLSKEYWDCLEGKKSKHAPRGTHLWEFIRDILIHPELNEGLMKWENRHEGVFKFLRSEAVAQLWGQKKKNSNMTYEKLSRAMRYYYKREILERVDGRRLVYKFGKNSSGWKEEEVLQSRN
Method in brief: as §1

CRX = CRX (Homo sapiens, UniProt O43186 1-299); conditions: protein: recombinant; tags: N-terminal GST; dsDNA, one strand shown
Method in brief: as §1

ETV1 = ETV1 (Homo sapiens, UniProt P50549 1-477); conditions: protein: recombinant; tags: N-terminal GST; dsDNA, one strand shown
Method in brief: as §1

ERF = molecular target: T6, ERF (Homo sapiens, UniProt P50548 1-548); conditions: protein: recombinant; tags: N-terminal GST; dsDNA, one strand shown
T6 sequence: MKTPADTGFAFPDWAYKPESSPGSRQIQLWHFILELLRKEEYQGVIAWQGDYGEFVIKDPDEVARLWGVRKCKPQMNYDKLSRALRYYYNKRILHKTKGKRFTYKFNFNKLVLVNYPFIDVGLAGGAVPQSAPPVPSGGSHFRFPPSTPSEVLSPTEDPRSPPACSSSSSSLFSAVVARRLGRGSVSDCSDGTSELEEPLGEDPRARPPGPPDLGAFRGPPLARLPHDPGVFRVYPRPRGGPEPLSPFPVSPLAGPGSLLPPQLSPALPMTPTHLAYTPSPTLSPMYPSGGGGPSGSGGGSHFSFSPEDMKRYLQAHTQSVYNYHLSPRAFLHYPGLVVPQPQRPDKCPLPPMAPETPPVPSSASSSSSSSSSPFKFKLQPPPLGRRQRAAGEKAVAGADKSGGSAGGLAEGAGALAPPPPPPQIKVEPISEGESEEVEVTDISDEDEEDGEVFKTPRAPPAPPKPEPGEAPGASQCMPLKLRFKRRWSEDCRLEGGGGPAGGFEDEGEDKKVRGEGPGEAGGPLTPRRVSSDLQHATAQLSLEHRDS
Method in brief: as §1

ETV3L = molecular target: T7, ETV3L (Homo sapiens, UniProt Q6ZN32 1-361); conditions: protein: recombinant; tags: N-terminal GST; dsDNA, one strand shown
T7 sequence: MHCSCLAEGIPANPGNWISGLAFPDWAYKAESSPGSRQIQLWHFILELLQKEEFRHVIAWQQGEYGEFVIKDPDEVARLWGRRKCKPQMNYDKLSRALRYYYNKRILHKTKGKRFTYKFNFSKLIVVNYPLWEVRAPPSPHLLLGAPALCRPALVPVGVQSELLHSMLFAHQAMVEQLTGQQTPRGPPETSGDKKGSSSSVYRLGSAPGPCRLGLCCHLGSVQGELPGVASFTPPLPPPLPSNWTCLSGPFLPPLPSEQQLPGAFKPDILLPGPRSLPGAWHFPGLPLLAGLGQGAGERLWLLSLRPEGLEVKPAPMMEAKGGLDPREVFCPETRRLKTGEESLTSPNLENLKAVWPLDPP
Method in brief: as §1

ETS2 = molecular target: T8, ETS2 (Homo sapiens, UniProt P15036 1-469); conditions: protein: recombinant; tags: N-terminal GST; dsDNA, one strand shown
T8 sequence: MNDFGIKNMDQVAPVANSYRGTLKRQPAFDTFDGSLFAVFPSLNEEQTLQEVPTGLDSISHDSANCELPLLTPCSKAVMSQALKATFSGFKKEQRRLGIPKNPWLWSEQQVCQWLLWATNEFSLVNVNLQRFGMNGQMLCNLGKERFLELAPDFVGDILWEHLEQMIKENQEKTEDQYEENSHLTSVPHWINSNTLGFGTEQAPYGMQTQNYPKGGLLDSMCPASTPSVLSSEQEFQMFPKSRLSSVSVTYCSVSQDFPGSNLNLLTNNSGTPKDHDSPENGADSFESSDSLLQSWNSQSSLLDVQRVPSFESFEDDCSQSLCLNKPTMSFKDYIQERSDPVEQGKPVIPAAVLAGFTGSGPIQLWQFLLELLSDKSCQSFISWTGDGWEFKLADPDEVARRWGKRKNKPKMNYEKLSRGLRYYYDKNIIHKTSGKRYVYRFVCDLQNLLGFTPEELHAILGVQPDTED
Method in brief: as §1

SPDEF = molecular target: T9, SPDEF (Homo sapiens, UniProt O95238 1-335); conditions: protein: recombinant; tags: N-terminal GST; dsDNA, one strand shown
T9 sequence: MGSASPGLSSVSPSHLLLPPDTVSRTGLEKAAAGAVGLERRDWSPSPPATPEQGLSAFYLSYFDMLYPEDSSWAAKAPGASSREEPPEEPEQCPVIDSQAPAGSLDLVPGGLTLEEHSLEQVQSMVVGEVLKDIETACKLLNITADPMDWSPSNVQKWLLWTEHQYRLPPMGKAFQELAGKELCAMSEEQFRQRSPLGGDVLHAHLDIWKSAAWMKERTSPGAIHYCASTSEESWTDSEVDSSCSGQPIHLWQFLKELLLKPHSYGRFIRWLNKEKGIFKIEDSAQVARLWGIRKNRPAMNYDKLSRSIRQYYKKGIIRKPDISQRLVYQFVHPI
Method in brief: as §1

ETV7 = molecular target: T10, ETV7 (Homo sapiens, UniProt Q9Y603 1-341); conditions: protein: recombinant; tags: N-terminal GST; dsDNA, one strand shown
T10 sequence: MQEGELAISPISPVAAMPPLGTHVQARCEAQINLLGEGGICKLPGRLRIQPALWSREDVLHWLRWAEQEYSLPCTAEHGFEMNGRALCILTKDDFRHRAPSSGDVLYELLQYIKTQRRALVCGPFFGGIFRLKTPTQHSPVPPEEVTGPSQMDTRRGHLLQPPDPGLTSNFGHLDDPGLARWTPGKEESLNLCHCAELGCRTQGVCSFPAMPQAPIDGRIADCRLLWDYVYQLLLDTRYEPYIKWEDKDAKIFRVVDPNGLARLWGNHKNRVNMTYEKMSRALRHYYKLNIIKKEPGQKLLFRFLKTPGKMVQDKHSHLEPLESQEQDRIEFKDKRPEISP
Method in brief: as §1

ELF5 = molecular target: T11, ELF5 (Homo sapiens, UniProt Q9UKW6-2 1-255); conditions: protein: recombinant; tags: N-terminal GST; dsDNA, one strand shown
T11 sequence: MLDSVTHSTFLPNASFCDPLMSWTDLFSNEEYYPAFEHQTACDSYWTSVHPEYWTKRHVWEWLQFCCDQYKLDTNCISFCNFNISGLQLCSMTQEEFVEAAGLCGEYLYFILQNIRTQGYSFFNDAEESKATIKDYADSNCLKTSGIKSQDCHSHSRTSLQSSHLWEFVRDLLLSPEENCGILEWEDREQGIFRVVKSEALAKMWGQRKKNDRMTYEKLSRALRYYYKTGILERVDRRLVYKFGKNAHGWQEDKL
Method in brief: as §1

ETV3 = molecular target: T12, ETV3 (Homo sapiens, UniProt P41162-2 1-143); conditions: protein: recombinant; tags: N-terminal GST; dsDNA, one strand shown
T12 sequence: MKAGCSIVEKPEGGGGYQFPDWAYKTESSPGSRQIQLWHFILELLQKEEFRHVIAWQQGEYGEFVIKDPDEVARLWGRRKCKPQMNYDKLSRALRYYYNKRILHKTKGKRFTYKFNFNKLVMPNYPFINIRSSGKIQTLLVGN
Method in brief: as §1

ETV6 = ETV6 (Homo sapiens, UniProt P41212 1-452); conditions: protein: recombinant; tags: N-terminal GST; dsDNA, one strand shown
Method in brief: as §1

Chain of ETV1 (P50549 whole entry): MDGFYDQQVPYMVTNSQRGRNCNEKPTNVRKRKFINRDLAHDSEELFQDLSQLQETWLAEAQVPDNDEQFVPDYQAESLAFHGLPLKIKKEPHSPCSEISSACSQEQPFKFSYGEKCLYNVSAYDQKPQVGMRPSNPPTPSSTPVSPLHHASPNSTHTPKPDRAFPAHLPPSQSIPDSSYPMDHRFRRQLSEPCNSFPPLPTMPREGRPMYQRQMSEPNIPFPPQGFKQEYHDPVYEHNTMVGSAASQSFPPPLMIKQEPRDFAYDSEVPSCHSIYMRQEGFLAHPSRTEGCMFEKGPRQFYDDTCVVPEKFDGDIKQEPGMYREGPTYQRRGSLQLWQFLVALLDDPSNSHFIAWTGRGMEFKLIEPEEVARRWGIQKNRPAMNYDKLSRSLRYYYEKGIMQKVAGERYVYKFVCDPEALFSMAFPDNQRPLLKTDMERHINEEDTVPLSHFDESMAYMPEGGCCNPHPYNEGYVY
Chain of HSF1 (Q00613 whole entry): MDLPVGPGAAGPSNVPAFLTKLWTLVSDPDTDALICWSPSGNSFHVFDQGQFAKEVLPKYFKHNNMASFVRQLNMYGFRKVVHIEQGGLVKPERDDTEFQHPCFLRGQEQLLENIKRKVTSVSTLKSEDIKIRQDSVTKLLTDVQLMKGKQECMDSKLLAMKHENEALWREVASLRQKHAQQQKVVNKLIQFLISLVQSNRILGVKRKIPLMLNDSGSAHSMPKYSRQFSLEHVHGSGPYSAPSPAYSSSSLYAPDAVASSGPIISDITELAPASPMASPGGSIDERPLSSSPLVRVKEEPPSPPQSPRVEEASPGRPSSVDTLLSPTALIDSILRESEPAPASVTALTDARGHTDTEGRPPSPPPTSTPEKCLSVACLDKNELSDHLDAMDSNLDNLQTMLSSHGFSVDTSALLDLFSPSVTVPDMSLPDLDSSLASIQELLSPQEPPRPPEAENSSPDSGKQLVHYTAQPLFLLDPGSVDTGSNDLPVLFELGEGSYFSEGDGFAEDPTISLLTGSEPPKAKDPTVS
Chain of ELF4 (Q99607 whole entry): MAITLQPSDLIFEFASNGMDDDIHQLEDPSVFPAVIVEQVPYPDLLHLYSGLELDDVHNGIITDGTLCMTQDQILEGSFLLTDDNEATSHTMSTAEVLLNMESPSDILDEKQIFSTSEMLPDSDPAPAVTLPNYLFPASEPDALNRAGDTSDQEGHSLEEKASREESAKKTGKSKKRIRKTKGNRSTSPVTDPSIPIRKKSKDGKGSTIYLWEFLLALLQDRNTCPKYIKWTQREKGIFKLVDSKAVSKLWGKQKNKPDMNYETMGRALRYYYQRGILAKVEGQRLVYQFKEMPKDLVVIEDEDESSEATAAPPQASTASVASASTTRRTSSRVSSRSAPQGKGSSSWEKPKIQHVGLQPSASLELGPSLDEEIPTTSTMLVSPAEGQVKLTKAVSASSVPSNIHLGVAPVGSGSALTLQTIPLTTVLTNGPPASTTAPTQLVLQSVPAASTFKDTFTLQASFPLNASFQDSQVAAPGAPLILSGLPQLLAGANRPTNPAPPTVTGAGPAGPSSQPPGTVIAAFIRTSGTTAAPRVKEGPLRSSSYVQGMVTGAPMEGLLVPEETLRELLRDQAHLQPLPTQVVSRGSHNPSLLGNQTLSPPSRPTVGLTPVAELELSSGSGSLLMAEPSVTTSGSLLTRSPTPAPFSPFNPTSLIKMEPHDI
Chain of ETV6 (P41212 whole entry): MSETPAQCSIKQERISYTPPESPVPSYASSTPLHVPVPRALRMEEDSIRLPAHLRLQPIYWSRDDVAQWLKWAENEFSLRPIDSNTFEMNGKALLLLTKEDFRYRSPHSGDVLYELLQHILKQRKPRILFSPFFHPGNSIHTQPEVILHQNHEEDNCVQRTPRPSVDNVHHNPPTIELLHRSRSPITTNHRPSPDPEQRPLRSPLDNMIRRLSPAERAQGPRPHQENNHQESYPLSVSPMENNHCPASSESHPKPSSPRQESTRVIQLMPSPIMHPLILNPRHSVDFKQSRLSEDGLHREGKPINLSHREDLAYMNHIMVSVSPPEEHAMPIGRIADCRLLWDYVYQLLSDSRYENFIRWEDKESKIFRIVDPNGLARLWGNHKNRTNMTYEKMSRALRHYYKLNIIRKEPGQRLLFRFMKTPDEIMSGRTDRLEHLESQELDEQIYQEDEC
Chain of ETV5 (P41161 whole entry): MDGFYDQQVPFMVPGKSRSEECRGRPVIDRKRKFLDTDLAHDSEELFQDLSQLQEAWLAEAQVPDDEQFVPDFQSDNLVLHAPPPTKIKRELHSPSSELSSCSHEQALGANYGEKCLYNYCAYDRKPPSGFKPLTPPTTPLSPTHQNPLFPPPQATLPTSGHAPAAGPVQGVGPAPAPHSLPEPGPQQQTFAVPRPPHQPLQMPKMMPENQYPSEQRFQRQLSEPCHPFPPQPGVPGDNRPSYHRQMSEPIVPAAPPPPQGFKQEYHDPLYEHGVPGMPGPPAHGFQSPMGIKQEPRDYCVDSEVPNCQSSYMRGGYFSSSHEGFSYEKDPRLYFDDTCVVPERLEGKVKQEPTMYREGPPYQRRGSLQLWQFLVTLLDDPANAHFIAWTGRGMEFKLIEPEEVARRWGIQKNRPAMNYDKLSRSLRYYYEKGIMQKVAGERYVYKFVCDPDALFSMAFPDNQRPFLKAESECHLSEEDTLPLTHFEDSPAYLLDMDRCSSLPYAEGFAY
Chain of CRX (O43186 whole entry): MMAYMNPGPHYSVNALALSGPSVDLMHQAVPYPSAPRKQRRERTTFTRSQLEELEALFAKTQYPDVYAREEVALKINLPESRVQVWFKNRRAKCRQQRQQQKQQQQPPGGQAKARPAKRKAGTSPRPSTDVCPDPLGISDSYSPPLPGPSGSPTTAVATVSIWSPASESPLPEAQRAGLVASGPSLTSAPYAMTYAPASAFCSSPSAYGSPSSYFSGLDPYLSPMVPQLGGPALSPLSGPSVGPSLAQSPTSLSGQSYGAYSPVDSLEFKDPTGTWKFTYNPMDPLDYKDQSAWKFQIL

**Q.** Which results are given for TCTGGC?
**A.** binding signal (FEV): 1.16 fold enrichment (6-mer frequency, TF over GST control); binding signal (ETV5): 1.11 fold enrichment (6-mer frequency, TF over GST control); binding signal (HSF1): 1.89 fold enrichment (6-mer frequency, TF over GST control); binding signal (SPIC): 1.38 fold enrichment (6-mer frequency, TF over GST control); binding signal (ELF4): 1.4 fold enrichment (6-mer frequency, TF over GST control); binding signal (ELK4): 1.44 fold enrichment (6-mer frequency, TF over GST control); binding signal (ETV2): 1.28 fold enrichment (6-mer frequency, TF over GST control); binding signal (ELF3): 1.03 fold enrichment (6-mer frequency, TF over GST control); binding signal (CRX): 1.31 fold enrichment (6-mer frequency, TF over GST control); binding signal (ETV1): 1.24 fold enrichment (6-mer frequency, TF over GST control); binding signal (ERF): 1.31 fold enrichment (6-mer frequency, TF over GST control); binding signal (ETV3L): 1.11 fold enrichment (6-mer frequency, TF over GST control); binding signal (ETS2): 1.21 fold enrichment (6-mer frequency, TF over GST control); binding signal (SPDEF): 1.15 fold enrichment (6-mer frequency, TF over GST control); binding signal (ETV7): 1.24 fold enrichment (6-mer frequency, TF over GST control); binding signal (ELF5): 1.08 fold enrichment (6-mer frequency, TF over GST control); binding signal (ETV3): 1.06 fold enrichment (6-mer frequency, TF over GST control); binding signal (ETV6): 1.19 fold enrichment (6-mer frequency, TF over GST control)
